Out of some 340,000 compounds screened, about 12,000 (3.5%) were called active. Inconclusive results (about 18%) are left out. The call rests on the fitted dose curve; in most records, active means well fitted inhibition curve with a large enough effect; inconclusive means small, poorly fitted or top-dose-only effect, or another doubt; inactive means no such curve, though single readings can be large or run the other way. Only a selection was taken, and actives are over-represented in it overall.
Assay: qHTS Assay for Inhibitors of Hepatitis C Virus (HCV)
Conditions: Huh7.5.1 HCVcc-Cre infection, luciferase reporter, 44 h; series mostly up to 41.8 µM; activity change, negative = inhibition: at the top concentration
Summary of the method: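 Antiviral activity was scored by luciferase reporter output from cells infected with HCVcc-Cre (~0.5 moi) in presence of compound, 44 h infection period, cells seeded 1,000/well 4 h prior.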
On the % scale 0 is the no-effect control and ±100 the full control effect; potency means the concentration at half of the fitted maximal effect.

Structure (SMILES) | activity change, negative = inhibition | Potency
CC(=O)Nc1ccc(SC[C@H](Cc2ccccc2)N2CC[C@@H](C)CCC2=O)cc1 | 17.1% (inactive) | –
OCCNc1nc(Nc2ccc(Cl)c(Cl)c2)nc2ccccc12 | – | 10 µM (active)
CCCc1cc(=O)[nH]c(SCC(=O)Nc2ccc(S(=O)(=O)N3CCCC3)cc2)n1 | -9.93% (inactive) | –
Cc1nn(-c2ccc([N+](=O)[O-])cc2)c(N)c1-c1ccccc1 | -16.2% (inactive) | –
Cc1cc2oc(=O)cc(-c3ccccc3)c2c(C)c1-c1ccc(OC(F)(F)F)cc1 | -14.5% [at 8.37 µM] (inactive) | –
CC(OC(=O)c1ccc(S(=O)(=O)N2CCOCC2)cc1)c1ccccc1 (stereo not given) | -17% (inactive) | –
Cc1ccc(C)c(NC(=O)COC(=O)Cn2c(C)csc2=O)c1 | 11.3% (inactive) | –
Nc1nc(Nc2ccccc2)nc(NCCO)c1[N+](=O)[O-] | -14.4% (inactive) | –
O=C(NN=Cc1ccc([N+](=O)[O-])cc1)C1CC1 | -21.8% (inactive) | –
CSCc1cc(N(C)C)nc(SCc2ccc(Cl)cc2Cl)n1 | – | 8.91 µM (active)
CCN(C(=O)CN1C(=O)/C(=C/c2ccc(F)cc2)SC1=S)C1CCS(=O)(=O)C1 (stereo not given) | 3.32% (inactive) | –
c1ccc(C(=NNc2nc3ccccc3s2)c2ccccn2)cc1 | – | 1.58 µM (active)
COc1cc(CN2CCC(n3nccc3NC(=O)CCCc3ccccc3)CC2)ccc1O | -21% (inactive) | –
Cc1ccccc1-n1nc(C)c2cc(C(=O)NC3CC3)sc21 | -26.6% (inactive) | –
CC12CCCCC1=CC(=O)CC2 (stereo not given) | 9.2% (inactive) | –
Cc1ccc(C(=O)OCC(=O)N2CCCCCC2)cc1S(=O)(=O)N1CCOCC1 | 12.3% (inactive) | –
O=S(=O)(Nc1ccc2ccccc2c1)N1CCCCC1 | -21.3% (inactive) | –
COc1ccc(OC)c(C(c2nnnn2C(C)(C)C)N2CCc3ccccc3C2)c1 (stereo not given) | – | 7.94 µM (active)
CC(NC(=O)c1ccc(N2CCNCC2)c([N+](=O)[O-])c1)C12CC3CC(CC(C3)C1)C2 (stereo not given) | 17.7% (inactive) | –
CC(C)(C)C(=O)Nc1cccc(-c2ccc[nH]2)n1 | -21% (inactive) | –
Cc1ccc(S(=O)(=O)N2CCN(Cc3cccc(C)c3O)CC2)cc1 | 13.1% (inactive) | –
c1ccc(Cc2ccc(OCCn3ccnc3)cc2)cc1 | – | 12.6 µM (active)
Cc1ccc(S(=O)(=O)N2CCOCC2)cc1NC(=O)COC(=O)c1cnccn1 | 0.865% (inactive) | –
CC1CC(C)CN(C(=O)COC(=O)c2ccc3ncsc3c2)C1 (stereo not given) | -5.2% (inactive) | –

Structure (SMILES) | activity change, negative = inhibition | Potency
CCOc1ccc(C(CCc2ccccc2)NC(=O)c2ccc(OC)c(OC)c2)cc1OCC (stereo not given) | – | 10 µM (active)
CCOC(=O)C1=C(C)N(C[C@@H]2CC[C@@H](Cc3ccc(-c4ccccc4)cc3)O2)C(=O)NC1c1ccc([N+](=O)[O-])cc1 (stereo not given in full) | – | 11.2 µM (active)
O=C(COc1coc(CN2CCN(c3ccccc3F)CC2)cc1=O)N1CCc2ccccc21 | 13.6% [at 8.37 µM] (inactive) | –
Cn1nc(C(F)(F)F)c(C(=O)Nc2cccc(C(F)(F)F)c2)c1SCc1ccc(Cl)cc1 | – | 10 µM (active)
Cn1nc(-c2ccccc2)c2cc([N+](=O)[O-])ccc21 | – | 12.6 µM (active)
O=[N+]([O-])c1ncc(Br)cc1Nc1ccccc1 | 11.3% (inactive) | –
O=C(COC(=O)c1cccc(Cl)c1)NC1CCCCCCC1 | 0.0254% (inactive) | –
CCOC(=O)C[C@H]1c2ccc(C(F)(F)F)cc2S(=O)(=O)N1c1ccccc1 | -10.1% (inactive) | –
O=C(CCc1ccc(S(=O)(=O)N2CCOCC2)cc1)OCC(=O)c1ccc(Br)cc1 | 8.2% (inactive) | –
C#CCOCCOCCOCCNc1nc(N2CCN(C(=O)[C@H](CO)n3cc([C@@H](N)C(C)C)nn3)CC2)nc(N2CCN(C(=O)[C@H](CCC(=O)O)n3cc([C@@H](N)[C@H](C)CC)nn3)CC2)n1 | -8.15% (inactive) | –
CCN(c1ccccc1)S(=O)(=O)c1cc(C(=O)NCc2ccccn2)ccc1C | -17.6% (inactive) | –
COC(=O)[C@]1(C)CCC[C@@]2(C)C3CC[C@]4(OC(C)=O)C[C@@]3(CCC21)CC4=NO (stereo not given in full) | 0.298% (inactive) | –
CN(CC(=O)NCCc1ccc(S(N)(=O)=O)cc1)CC(=O)Nc1ccc(F)c(F)c1F | -10.3% (inactive) | –
CN(C)S(=O)(=O)c1cccc(NC(=O)Cc2ccsc2)c1 | -5.68% (inactive) | –
Cc1ccc(-n2nc3c(=O)n(C(C)C(=O)NCc4ccc5c(c4)OCO5)nc(C)c3c2C)cc1 (stereo not given) | – | 11.2 µM (active)
O=C1Cc2cc(S(=O)(=O)Nc3cccc(F)c3)ccc2N1 | 13.7% (inactive) | –
COc1ccc(S(=O)(=O)N(C)C[C@H]2Oc3ccc(NS(=O)(=O)c4cccs4)cc3CC(=O)N([C@H](C)CO)C[C@H]2C)cc1 | -16.8% (inactive) | –
Cc1cccc(-c2oc3ccc(-c4ccc5c(c4)OCO5)cc3c2C#Cc2cncn2C)c1 | 4.36% (inactive) | –
O=C(CSc1nc2[nH]ncc2c(=O)[nH]1)Nc1ccc(F)cc1 | 1.89% (inactive) | –
O=c1ccn([C@@H]2O[C@H](CNS(=O)(=O)c3cc4ccccc4s3)[C@@H](O)[C@H]2O)c(=O)[nH]1 | 14.9% (inactive) | –
COc1cccc(CNc2nc3nc4c(c(=O)n3[nH]2)CCC4)c1 | 8.96% (inactive) | –
O=C(NCc1ccc2c(c1)OCO2)c1cc([N+](=O)[O-])ccc1N1CCOCC1 | -18.5% (inactive) | –
CC(C)Sc1nc(N)nc2c1ncn2C1OC(CO)C(O)C1O (stereo not given) | 5.19% (inactive) | –
CCS(=O)(=O)N1CCCC(C(=O)NCc2ccc(C)cc2)C1 (stereo not given) | 7.32% (inactive) | –

Structure (SMILES) | activity change, negative = inhibition | Potency
CCOc1ccc(OCC(=O)OC(C)C(=O)NC2CCCCC2C)cc1 (stereo not given) | 14.8% (inactive) | –
CCC1([N+](=O)[O-])COC(c2ccc(C)cc2)OC1 (stereo not given) | 3.04% (inactive) | –
CNS(=O)(=O)c1cccc(C(=O)NC2CCCc3ccccc32)c1 (stereo not given) | -13.6% (inactive) | –
COc1cccc(C(=O)N2CCC(n3nccc3NC(=O)C3CCOC3)CC2)c1 (stereo not given) | 16.5% (inactive) | –
O=C(Cn1nnc(-c2ccccc2)n1)NC(=O)NC1CCCC1 | 31.6% (inactive) | –
COc1ccc(C2CC(c3cccs3)=NN2C(=O)CCC(=O)O)cc1OC (stereo not given) | 4.23% (inactive) | –
Nc1ccc2[nH]c(=S)sc2c1 | 12.9% (inactive) | –
COC(=O)c1c(NC(=O)CSc2nncs2)sc2c1CCCCC2 | – | 7.08 µM (active)
O=C(NCc1ccc2c(c1)OCO2)c1c(-c2ccsc2)sc2ccccc12 | 6.14% (inactive) | –
Cc1nc(-c2ccc(F)cc2)c(CC(=O)Nc2cccc(S(=O)(=O)N3CCOCC3)c2)s1 | -22.3% (inactive) | –
O=C(CN1CCc2cc3c(cc2C1)OCCCO3)Nc1ccccc1 | – | 11.2 µM (active)
O=C(C1CCCN(S(=O)(=O)c2ccccc2)C1)N1CCN(c2ccc(F)cc2)CC1 (stereo not given) | – | 20 µM (active)
O=C(NCCSc1ncc(-c2ccccc2)[nH]1)c1ccco1 | -7.56% [at 8.37 µM] (inactive) | –
C=CCn1c(SCC(=O)Nc2ccc(NC(C)=O)cc2)nc2sc(C)c(C)c2c1=O | -14.7% (inactive) | –
O=C(Nc1ccc(N2C(=O)c3cccc4cccc(c34)C2=O)cc1)c1ccc(N2CCCCC2)c([N+](=O)[O-])c1 | 1.73% (inactive) | –
CCc1ccc(C(=O)N2CCN(S(=O)(=O)c3sc(C(=O)O)c(C)c3C(=O)O)CC2)cc1 | -13.4% (inactive) | –
COc1ccccc1NC(=O)N(O)C1(C#N)CCCCC1 | 16.3% (inactive) | –
CC(C)NC(=O)Nc1cccc2c1O[C@@H](CN(C)S(=O)(=O)c1ccc(F)cc1)[C@@H](C)CN([C@H](C)CO)C2=O | 17.9% (inactive) | –
CC(C)(C)c1ccc(S(=O)(=O)N2CCN(C(=O)c3ccc4c(c3)C(=O)N(Cc3ccncc3)C4=O)CC2)cc1 | 13.7% (inactive) | –
COc1ccccc1CCNC(=O)C(=O)NCCC1CCCCN1S(=O)(=O)c1cccs1 (stereo not given) | – | 35.5 µM (active)
CCc1ccccc1NC1c2ccccc2C(=O)N1c1cccnc1 (stereo not given) | 11.1% (inactive) | –
O=C(N[C@@H](Cc1ccccc1)C(=O)OCc1ccccc1)c1nc[nH]c1C(=O)NC1CCNCC1 | 16.1% (inactive) | –
O=C(NCc1ccncc1)C1CCCN(S(=O)(=O)c2ccc(Br)cc2)C1 (stereo not given) | 1.08% (inactive) | –
CC(C)(CNC(=O)c1ccc(Cl)c(S(=O)(=O)N2CCc3ccccc3C2)c1)N1CCOCC1 | – | 7.08 µM (active)

Structure (SMILES) | activity change, negative = inhibition | Potency
COC(=O)Cc1ccc(OC(=O)C2CCN(S(=O)(=O)c3ccc(OC)c(OC)c3)CC2)cc1 | -4.2% (inactive) | –
Cc1ccc(N(Cc2cc(=O)[nH]c3ccccc23)C(=O)CCl)cc1 | – | 11.2 µM (active)
Cc1ccc(-n2nc3cc(Cl)c(NC(=O)c4ccco4)cc3n2)cc1 | -13.6% (inactive) | –
CN(C(=O)CSc1cccc[n+]1[O-])C1CCCCC1 | 0.125% (inactive) | –
COc1ccc2c(c1)C(=O)Nc1cc(Cl)ccc1N2 | -25.5% (inactive) | –
CC1(C)Cc2cccc(OCC(=O)NCc3ccccc3)c2O1 | 3.16% (inactive) | –
COc1ccc(CCNC(=O)CS(=O)(=O)Cc2nc(-c3ccc(C)cc3)oc2C)cc1OC | -21.3% (inactive) | –
CC(=O)c1c(C)oc2ccc(NS(=O)(=O)c3ccc(C(=O)O)cc3)cc12 | 3.69% (inactive) | –
COc1ccc([N+](=O)[O-])cc1-c1nc2ccccc2nc1-c1ccccc1 | -2.01% (inactive) | –
COCOc1cc(O)c(C(=O)/C=C/c2ccc(OCOC)c(OCOC)c2)c(OCOC)c1 | – | 7.94 µM (active)
COc1ccc2nc3n(c(=O)c2c1)-c1ccc(Cl)cc1C(=O)NC3Cc1ccccc1 (stereo not given) | -23.3% (inactive) | –
COc1ccc(OCC(O)CN(C)C(=O)C(C)Oc2ccccc2)cc1 (stereo not given) | 7.61% (inactive) | –
C[C@H](NC(=O)c1ccccc1Cl)C(=O)OCC(=O)N1CCN(c2ccccc2)CC1 | 12.9% (inactive) | –
S=c1[nH]nc(NCCc2ccccc2)s1 | 2.55% (inactive) | –
COc1ccc(N2CCN(C(=O)CNC(=O)c3ccc(Br)o3)CC2)cc1 | 12.5% (inactive) | –
Cc1cccc(NC(=O)Nc2cccc(Oc3c(F)c(F)c(F)c(F)c3F)c2)c1 | – | 11.2 µM (active)
O=C(CSc1nnc(COc2ccc(Cl)cc2)n1Cc1ccco1)N1CCNC1=O | 0.329% (inactive) | –
Cc1nn(C)c(Oc2ccc(Cl)cc2)c1C=O | -11.1% (inactive) | –
CCCCn1c(SCC(=O)N2CCCC2=O)nc2cc(S(N)(=O)=O)ccc21 | 14.2% (inactive) | –
COC(=O)c1ccc(C)c(NC(=O)Cn2c(C)csc2=O)c1 | 4.64% (inactive) | –
COc1ccc(NS(=O)(=O)c2ccc(NC(=O)c3ccc(N(C)S(C)(=O)=O)cc3)cc2)cc1 | – | 5.62 µM (active)
CC(C)Oc1ccc(S(=O)(=O)N2CCOCC2)cc1NC(=O)C1CSC2(C)CCC(=O)N12 (stereo not given) | -20.8% (inactive) | –
COc1ccc(NC(=O)N2CCC3(CC2)OCCO3)c(OC)c1 | -0.519% (inactive) | –

Source: PubChem BioAssay AID651820 (National Center for Advancing Translational Sciences (NCATS), 2012)
